# From PubChem BioAssay AID2384 (Southern Research Specialized Biocontainment Screening …, 2010)
# The whole screen tested about 2,300 compounds, of which about 1,100 (48%) were called active. The rule behind the calls is not given here. So high a share suggests a set chosen from earlier hits. Some of the results follow. Measured potencies and affinities stand elsewhere.
# Test: S. typhi counter-screen signal inhibition – fluorescence, 4 h, counter-screen for PhoP regulon inhibitor project, dose response (AID 2384)
# Settings: S. typhi GFP reporter counter-screen; series mostly up to 150 µM
row,Structure (SMILES),inhibition
1,O=C1c2ccccc2NC(c2cccc([N+](=O)[O-])c2)N1CCc1ccccc1 (centres undefined),inactive
2,CN1C(=O)/C(=C2/C=Cc3ccccc3N2CCCS(=O)(=O)O)SC1=S,inactive
3,CCOC(=O)c1nc(C)n(-c2cc(Cl)ccc2Cl)n1,inactive
4,COc1ccccc1C1CN(c2ccc(F)cc2F)N=C1c1cccs1 (centres undefined),inactive
5,Cc1n[nH]c(=O)nc1NCCc1ccccc1,inactive
6,Cc1cccc(OCCSc2nnc(-c3ccoc3C)n2C)c1,inactive
7,CC(C)CC(=O)N1CCN(C(=O)CCC2CCCC2)CC1,inactive
8,Cc1cccc(NC(=O)C2CCCN2S(=O)(=O)c2ccc3c(c2)n(C)c(=O)c(=O)n3C)c1 (centres undefined),inactive
9,O=C(CCN1CCOCC1)Nc1ccccc1,inactive
10,O=C(Nc1ccc(Cl)cc1)N1CCCN(Cc2ccccc2F)C1,inactive
11,Cc1cc(=O)oc2ccc(OCC(=O)N3CCC(C)CC3)cc12,inactive
12,O=C(COc1ccc(Cl)cc1)N1CCN(C2CCCC2)CC1,inactive
13,O=C(O)COc1ccc(F)cc1Br,inactive
14,O=C(/C=C/c1ccc(Cl)cc1Cl)NCc1ccncc1,inactive
15,CCCSc1nc2cc(OC)c(OC)cc2c(=N)n1CCCN1CCOCC1,inactive
16,CC(C)(C)c1ccc(NC(=O)NCc2ccco2)cc1,inactive
17,COc1ccccc1-n1nc(C(=O)NCc2ccco2)c2ccccc2c1=O,inactive
18,CC(C)(C)c1nc(SCC(=O)NCc2ccco2)c2ccccc2n1,inactive
19,COc1ccccc1Nc1nc(Cl)c(C=O)s1,inactive
20,CCOC(=O)c1cc(-c2ccncc2)nc2c1c(C)nn2-c1ccccn1,inactive
21,COc1cc(C(c2nnnn2C2CCCC2)N2CCN(C)CC2)cc(OC)c1OC (centres undefined),inactive
22,COc1ccc(N=CC2=C(Nc3ccc(OC)cc3)c3c(C)nn(-c4ccccn4)c3CC2)cc1,inactive

row,Structure (SMILES),inhibition
1,Cc1cc(C)nc(SCC(=O)Nc2sc3c(c2C#N)CCC(C)C3)n1 (centres undefined),inactive
2,O=C(CSc1ncc(-c2ccc(F)cc2)[nH]1)NCc1ccco1,inactive
3,O=C(CSc1nc2c(c(=O)n1-c1ccc(F)cc1)SCC2)NCc1ccco1,inactive
4,Oc1ccccc1N=Cc1c(O)ccc2oc3c(c12)CCCC3,inactive
5,CCCCOc1ccc(C2=NNC(=O)CC2)cc1,inactive
6,Cc1c(C(=O)Nc2ccncc2)sc2nc(-c3ccc(F)cc3)cn12,inactive
7,Cc1ccc(C(=O)Nc2ccc3c(c2)ncn3C)cc1,inactive
8,Cc1cc(C)c([C@@H]2C[C@H]3CN(C4CCCC4)C(=O)[C@]34CCCN24)c(-n2cccn2)c1,inactive
9,O=C(Oc1ccc[nH]c1=O)c1cc([N+](=O)[O-])cc([N+](=O)[O-])c1,inactive
10,Cc1ccc(C)c2[nH]c(=O)c(CN(Cc3cccnc3)C(=S)NCc3ccco3)cc12,inactive
11,C#CCOCCOCCOCCNc1nc(N2CCN(C(=O)CCCCCCCCCCNC(=O)[C@H](CO)n3cc(CCCSC)nn3)CC2)nc(N2CCN(C(=O)CCCCCCCCCCNC(=O)[C@H](CCCN=C(N)N)n3cc(C[C@@H](C)CC)nn3)CC2)n1,inactive
12,C#CCOCCOCCOCCNc1nc(N2CCN(C(=O)CCCCCCCCCCNC(=O)Cn3cc(C[C@@H](C)O)nn3)CC2)nc(N2CCN(C(=O)CCCCCCCCCCNC(=O)[C@H](CCCN=C(N)N)n3cc(C[C@@H](C)CC)nn3)CC2)n1,inactive
13,C#CCOCCOCCOCCNc1nc(N2CCN(C(=O)CCCCCCCCCCNC(=O)[C@H](CCCCN)n3cc(C[C@@H](C)CC)nn3)CC2)nc(N2CCN(C(=O)CCCCCCCCCCNC(=O)[C@@H]([C@H](C)O)n3cc(C)nn3)CC2)n1,inactive
14,CCN(CC)CCCNC(=O)c1c(O)c2c([nH]c1=O)CCCC2,inactive
15,COc1cc(C(=O)Nc2ccc3c(c2)OCCO3)ccc1OC(C)C,inactive
16,Cc1ccc(S(=O)(=O)N2CCOCC2)cc1NC(=O)CSc1nc(N)cc(=O)[nH]1,inactive
17,C[C@@H](CO)NC(=O)c1ccc2c3n(nc2c1)-c1ccc(Cl)cc1CO3,inactive
18,Cc1nc2nc(COc3ccccc3)nn2c(C)c1Cl,inactive
19,CC(C)C(=O)Nc1ccccc1-c1nc2ccccc2[nH]c1=O,inactive
20,O=C(/C=C/c1ccccc1)OCc1cnc(Cl)s1,inactive
21,O=C(/C=C/c1ccccc1)NC(=S)N1CCSCC1,inactive
22,CCc1nnc(NS(=O)(=O)c2ccc(NC(=S)NC(=O)/C=C/c3ccc(C(C)C)cc3)cc2)s1,inactive

row,Structure (SMILES),inhibition
1,COc1ccccc1-n1c(SCC(=O)O)nnc1-c1ccc(S(=O)(=O)N2CCCCC2)cc1,inactive
2,O=C(CCSCc1ccccc1F)NCc1cccs1,inactive
3,Nc1cc(N2CCOCC2)c(Cl)cc1[N+](=O)[O-],inactive
4,O=C(NC1CC1)C1CCN(C2CCN(C(=O)Cc3ccc(F)cc3)CC2)CC1,inactive
5,Cc1ccc(NC(=O)C(=O)NNC(=O)c2cccs2)cc1,26.1% [at 2.34 µM] (inactive)
6,COC(=O)c1ccc(NC(=S)NNC(=O)c2ccccc2)cc1,inactive
7,COc1cc(C(=O)NC(=S)Nc2cccc3nc(C)ccc23)cc(OC)c1OC,inactive
8,O=C(NNC(=O)c1cccs1)c1ccc2ccccc2c1,inactive
9,CCCC(=O)N1CCN(c2ccc(NC(=S)NC(=O)c3cccc(C)c3)cc2)CC1,inactive
10,COc1ccc(-c2noc(CCC(=O)Nc3cccc(C)c3)n2)cc1,inactive
11,CC1(C)CC(=O)C(C(=O)/C=C/NCCc2ccccc2)C(=O)C1,inactive
12,Cc1ccc(-c2cc(N)nc(-c3ccccc3)c2)cc1,inactive
13,O=C1C(SCCO)=C(SCCO)C(=O)c2ccccc21,inactive
14,O=C(O)c1ccc(NC2=C(Cl)C(=O)c3ccccc3C2=O)cc1,inactive
15,CC(C)C(NS(=O)(=O)c1cccc2nsnc12)C(=O)N1CCn2c1nc1ccccc12 (centres undefined),inactive
16,COc1cccc(N2CCN(C(=S)NCc3ccco3)CC2)c1,inactive
17,COc1ccc(Nc2nc(-c3ccccc3)nc3ccccc23)cc1S(=O)(=O)N1CCOCC1,inactive
18,C=CCn1c(O)c(N=NC(=O)c2cccnc2)c2cc(Br)ccc21,inactive
19,COc1cccc(C(=O)CC(=O)C(=O)Nc2cc(OC)c(OC)c(OC)c2)c1,inactive
20,Cc1cc(C)cc(N(C(=O)CNC(=O)c2cccs2)C(C(=O)NC2CCCC2)c2cccnc2)c1 (centres undefined),inactive
